# Assay results: PubChem BioAssay
# The source made the active and inactive calls. Unless noted, no rule for the calls is given here.
# Experiments:
# [1] = system: Wnt5a (protein binding on small-molecule microarray); assay: Wnt5a binders on small-molecule microarray, primary screen, biophysical, 635/667 nm fluorescence (AID 1142); conditions: 635 nm fluorescence, higher = more signal;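 also: fluorescence read at 667 nm with signal to noise per printed feature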
# [2] = cell viability in Huh7 cells, primary screen, cytotoxicity control for HCV replication inhibitor project, CellTiter-Glo luminescence, basal, 48 h (AID 1143); conditions: Huh7 HCV replicon, higher = more signal, called active from +8 up or from −8 down;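 also: Huh7 hepatoma cells carrying a hepatitis C replication reporter with no stimulus; test concentration not given here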
# [3] = P. aeruginosa biofilm formation inhibitors, primary screen, PAO1 strain, BacTiter-Glo luminescence, LB-PBS (AID 1144); conditions: 12 h, higher = more signal
# [4] = CREB reporter modulators without forskolin, primary screen, cell-based, PC12, CRE-LacZ reporter, unstimulated (AID 1145); conditions: no forskolin, luminescence, 4.5 h, higher = more signal, called active from +8 up or from −8 down
# [5] = CREB reporter modulators under forskolin, primary screen, cell-based, PC12, CRE-LacZ reporter, forskolin-stimulated (AID 1146); conditions: luminescence, 4.5 h, higher = more signal, called active from +8 up or from −8 down;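 also: PC12 cells with 6xCRE LacZ reporter stimulated by forskolin 10 µM; beta-galactosidase reporter signal reflecting CREB driven transcription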
# [6] = molecular target: Streptavidin (Streptomyces avidinii) (UniProt P22629); assay: streptavidin binders on small-molecule microarray, primary screen, artefact control for SMM compound annotation, biophysical, 635/667 nm fluorescence (AID 1147); conditions: streptavidin binding, higher = more signal;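 also: signal reflects streptavidin binding to arrayed compounds as a control protein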
# Chain of Streptavidin (Streptomyces avidinii) (P22629 whole entry, looked up): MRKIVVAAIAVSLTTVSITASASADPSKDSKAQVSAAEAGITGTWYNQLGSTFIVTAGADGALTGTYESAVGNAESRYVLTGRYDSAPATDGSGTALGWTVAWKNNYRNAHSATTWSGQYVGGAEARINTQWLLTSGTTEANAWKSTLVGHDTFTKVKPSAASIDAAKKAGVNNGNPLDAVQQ
# [7] = small-molecule binders of probe aInhba, primary screen, biochemical, small-molecule microarray, 635/667 nm fluorescence (AID 1148); conditions: higher = more signal;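 also: score merges 667nm spot fluorescence with signal-to-noise for antibody binding to printed compounds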
# [8] = molecular target: Torsin-1A (Homo sapiens) (UniProt O14656); assay: torsin A binders from cell lysate, primary screen, small-molecule microarray, wild-type, 635/667 nm (AID 1149); conditions: COS7 hTOR1A-WT lysate, 635 nm fluorescence, higher = more signal
# Chain of Torsin-1A (Homo sapiens) (O14656 whole entry, looked up): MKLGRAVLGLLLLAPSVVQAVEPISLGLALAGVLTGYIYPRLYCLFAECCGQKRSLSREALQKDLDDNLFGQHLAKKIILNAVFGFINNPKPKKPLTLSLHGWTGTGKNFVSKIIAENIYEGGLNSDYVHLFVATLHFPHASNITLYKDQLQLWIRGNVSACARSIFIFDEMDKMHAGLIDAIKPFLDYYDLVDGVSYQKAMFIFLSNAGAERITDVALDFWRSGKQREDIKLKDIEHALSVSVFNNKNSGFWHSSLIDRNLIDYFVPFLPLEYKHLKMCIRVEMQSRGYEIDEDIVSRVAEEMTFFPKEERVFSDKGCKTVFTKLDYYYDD
# [9] = molecular target: Torsin-1A (Homo sapiens) (UniProt O14656); assay: small-molecule binders of mutant TOR1A in lysate, primary screen, cell lysate, small-molecule microarray, COS7 lysate, 635/667 nm fluorescence (AID 1150); conditions: COS7 hTOR1A mutant lysate, 635 nm fluorescence, higher = more signal;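 also: score pools 667 nm emission and signal to noise measuring lysate protein binding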
# [10] = system: Sonic hedgehog protein (Shh); assay: small-molecule binders of Shh protein, primary screen, biochemical, small-molecule microarray, 635/667 nm fluorescence (AID 1151); conditions: small-molecule microarray binding, 635 nm fluorescence; higher = more signal;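 also: Shh protein binding to compounds spotted on small-molecule microarray slides; score combines spot fluorescence intensity with signal-to-noise across triplicate slides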
Compound,composite z-score [1],z-score [2],z-score [3],z-score [4],z-score [5],composite z-score [6],composite z-score [7],composite z-score [8],composite z-score [9],composite z-score [10]
CN1CCc2nc(-c3ccccc3)c(-c3ccccc3)cc2C1,0.0321,0.55 (inactive),0.99 (inactive),1.65 (inactive),0.0655 (inactive),0.0666,-0.176,0.214,0.539,0.464
CC(C)=CCCC(C)=CCON=C1[C@H]2CCn3c(=O)n(-c4ccccc4)c(=O)n3[C@H]2[C@H](O)[C@@H]2O[C@H]12,0.0694,-1.7 (inactive),-0.044 (inactive),-0.473 (inactive),-0.271 (inactive),1.07,0.0319,1.02,0.413,1.38
CCO[C@H](c1cc(OC)cc([N+](=O)[O-])c1OC)[C@H](C)[C@@H](OC)[C@H](C)C=CCC(=O)OC,0.018,-0.267 (inactive),-0.378 (inactive),0.0246 (inactive),-0.183 (inactive),-0.0837,-0.183,0.388,0.294,0.628
CO[C@@H](C1CCCCC1)[C@@H](C)[C@H](OCc1cccc(Br)c1)[C@@H](C)CO,-0.098,-2.1 (inactive),0.115 (inactive),2.93 (inactive),0.432 (inactive),-0.0731,0.0442,-0.0604,0.467,0.458
OC[C@H]1O[C@H](C#Cc2ccccc2)C=C[C@@H]1O,0.0146,-0.574 (inactive),-0.385 (inactive),-1.07 (inactive),0.186 (inactive),0.431,0.0227,-0.339,0.141,0.363
CCOC(=O)CCN1C(=O)[C@H]2[C@H]3[C@H](O)[C@H](O)CC(=NO[C@@H]4O[C@H](CO)[C@@H](O)[C@H](O)[C@H]4O)[C@H]3CC[C@H]2C1=O,-0.167,0.38 (inactive),0.132 (inactive),0.241 (inactive),0.497 (inactive),-0.0432,-0.05,0.629,0.307,0.493
CC(=O)OC[C@H]1O[C@H](CC=NO[C@@H](C)c2cc(-c3c(C)cc(C)cc3C)no2)C=C[C@@H]1OC(C)=O,-0.184,0.125 (inactive),-0.176 (inactive),0.173 (inactive),0.481 (inactive),0.897,-0.175,0.213,-0.31,0.0602
COC(=O)CC=C[C@@H](C)[C@@H](C=NOC(C)CN1CCCCc2nc(C)c(C)cc21)NS(=O)(=O)c1ccc(C)cc1 (stereo not given in full),0.104,0.453 (inactive),0.89 (inactive),-0.882 (inactive),0.877 (inactive),-0.343,-0.0221,1.05,0.705,0.56
COC(=O)[C@H](C)NC(=O)CCC1CC(OC(=O)NCc2ccc3c(c2)OCO3)CC2(CCCC(COC(=O)NCc3ccccc3)O2)O1 (stereo not given in full),0.298,-0.268 (inactive),-0.801 (inactive),-0.345 (inactive),-0.169 (inactive),0.115,-0.0136,0.283,0.177,1.38
Cc1ccc2[nH]c3nc(CCCn4ccnc4-c4ccccc4)nnc3c2c1,0.181,-0.317 (inactive),0.892 (inactive),-0.435 (inactive),-0.815 (inactive),0.857,0.157,0.443,0.807,1.18
CCN1C(=O)[C@H]2[C@@H]3C(=CC[C@H]2C1=O)C(=O)[C@H]1O[C@H]1[C@H]3O,0.116,-5.2 (inactive),1.41 (inactive),2.79 (inactive),21.9 (active),0.49,-0.183,0.734,0.348,1.64
COC(=O)[C@@H]1CC[C@H](C)[C@@H](c2ccc(C)cc2)N1C(=O)c1ccc(C=NOC[C@H]2O[C@H](c3ccccc3)C=C[C@@H]2Oc2ccc(OC)cc2)cc1,-0.134,-0.814 (inactive),0.605 (inactive),0.253 (inactive),0.718 (inactive),-0.216,0.0018,-0.671,-0.329,0.415
C=CCOCC1CN2[C@@H](CC[C@@H](C)[C@@H]2c2ccc(Br)cc2)C(=O)O1 (stereo not given in full),-0.234,-0.0112 (inactive),1.1 (inactive),0.829 (inactive),-0.0565 (inactive),0.0804,-0.367,0.318,0.499,0.257
CC(CCN1CCc2nc(-c3ccccc3)c(-c3ccccc3)cc2C1)=NO[C@@H](C)c1cc(-c2c(C)cc(C)cc2C)no1,-0.405,-2.58 (inactive),-0.832 (inactive),2.71 (inactive),-0.426 (inactive),2.15,-0.159,0.199,0.153,-0.387
O=C(NN=C1C[C@@H](O)[C@@H](O)[C@@H]2[C@@H]3C(=O)N(Cc4ccccc4)C(=O)[C@@H]3CC[C@H]12)OCc1ccccc1,-0.014,-0.575 (inactive),-0.281 (inactive),0.0628 (inactive),0.401 (inactive),-0.0198,0.0406,0.726,0.983,1.06
CO[C@@H](C(C)C)[C@@H](C)C1OC(=O)CC1O (stereo not given in full),-0.124,0.265 (inactive),0.446 (inactive),-0.0673 (inactive),-0.0208 (inactive),-0.468,-0.158,-0.118,-0.0794,-0.595
O=C1CCCC=C1C(O)COCc1ccccc1 (stereo not given),0.154,0.78 (inactive),0.616 (inactive),0.109 (inactive),0.0658 (inactive),1.42,-0.238,-0.465,-0.0394,0.124
Cc1ccc(C(C)C)n1C(=O)OC(C)(C)C,0.211,-0.841 (inactive),-1.5 (inactive),-0.708 (inactive),0.686 (inactive),0.963,-0.176,0.356,0.196,0.675
